D2 antagonist = HTS Assay for Allosteric Antagonists of the Human D2 Dopamine Receptor: Primary Screen for Antagonists | inhibition, % at 10 µM | 340,000 tested, 2% active | D(2) dopamine receptor (Homo sapiens), P14416 | HEK293 TREx D2 cells, calcium flux, dopamine EC80 | AID 485344, 2010; in the data active means inhibition above about 30%; inactive means below that, where a call was filed; further: 0% is about no effect
Target sequence (P14416 whole entry, looked up): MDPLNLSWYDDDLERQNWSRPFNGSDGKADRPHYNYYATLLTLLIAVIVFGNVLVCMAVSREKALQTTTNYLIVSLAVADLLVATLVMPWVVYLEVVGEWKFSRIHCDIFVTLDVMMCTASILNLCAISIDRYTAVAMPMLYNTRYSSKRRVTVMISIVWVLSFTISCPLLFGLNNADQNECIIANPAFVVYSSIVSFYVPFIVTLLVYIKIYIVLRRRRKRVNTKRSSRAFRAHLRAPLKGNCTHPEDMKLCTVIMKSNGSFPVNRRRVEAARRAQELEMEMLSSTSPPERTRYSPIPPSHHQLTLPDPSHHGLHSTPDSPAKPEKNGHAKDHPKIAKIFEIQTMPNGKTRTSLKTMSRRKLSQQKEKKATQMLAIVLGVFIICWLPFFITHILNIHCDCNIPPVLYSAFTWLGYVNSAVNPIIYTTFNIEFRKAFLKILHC
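In this primary screen, negative modulation is detected by tracking calcium flux after an EC80 dopamine challenge in inducible HEK293 T-REx D2 cells preexposed to test compound for 180 s.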
D2 ag-1 = Beta-Arrestin HTS for Positive Allosteric Modulators of the Human D2 Dopamine Receptor: Agonists. DiscoveRx PathHunter D2 beta-arrestin, luminescence, 90 min; 100% = 57 uM dopamine signal. activation, % (test concentration not listed). 360,000 tested, 0.084% active; in the data active means activation above about 40%; inconclusive means between about 15% and that limit
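Agonist mode: compounds alone added to overnight-plated D2 PathHunter cells for 90 min at 37 C, with 57 uM final dopamine (EC100) defining full response. Beta-arrestin recruitment detected by chemiluminescent reagent, read after 1 h at ambient temperature.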
D2 PAM-1 = Beta-Arrestin HTS for Positive Allosteric Modulators of the Human D2 Dopamine Receptor: Potentiators | DiscoveRx D2 beta-arrestin cells, luminescence, 90 min; 100% = 57 uM dopamine signal | potentiation, % (concentration not given with the values) | 360,000 tested, 0.23% active; in the data active means potentiation above about 50%; inconclusive means mostly about 30% to 49%
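PathHunter beta-arrestin assay in DiscoveRx D2 cells. Compounds were added with an EC20 of dopamine (50 nM final) for 90 min at 37 deg C. Luminescence was read 1 h after detection reagent, with 57 uM dopamine as the EC100 control.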
D2 ag-2 = HTS Assay for Allosteric Agonists of the Human D2 Dopamine Receptor: Primary Screen for Agonists. activation, % at 2 µM. 340,000 tested, 0.53% active. HEK293 T-REx D2 cells, calcium flux agonist mode;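 active means activation over 3 SD above normal in the single-dose calcium agonist read, cut at about 30% in these data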; further: 0% is about no effect
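Calcium-flux readout, 1 cycle/sec over 180 s following compound pin transfer, in inducible HEK293 Trex D2 cells (force-coupled); dopamine controls included. Positive calcium responses during this window marked compounds as potential agonists.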
D2 PAM-2 = HTS Assay for Positive Allosteric Modulators of the Human D2 Dopamine Receptor: Primary Screen for Potentiators. HEK293 T-REx D2, calcium flux, EC20 dopamine potentiation. potentiation, % at 10 µM. D(2) dopamine receptor (Homo sapiens), P14416. 340,000 tested, 0.34% active;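 active means potentiation over 3 SD above the plate norm, cut at about 30% in these data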; further: 0% is about no effect
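Calcium flux readout, no-wash dye, 1 read/s. Inducible HEK293 Trex D2 line, overnight 30 C. Compound alone 180 s (agonist flags), then EC20 dopamine, another 180 s to score potentiation.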
D3 arrestin ag = qHTS of D3 Dopamine Receptor Agonist: D3 Dopamine Receptor B-arrestin Agonist Confirmatory Assay; shares compounds with D2 ag-2; DiscoveRx D3 beta-arrestin cells, luminescence, 90 min; Potency, µM (titrated, usually from 76.9 µM), without a hit: at the top dose activation, hits mostly activators; 2,300 tested, 4% active;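 further: potency means the concentration at half of the fitted maximal effect; 100% = dopamine control response; nearly all actives have a fitted effect of over 70% in size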
D2 ag-3 = qHTS of D3 Dopamine Receptor Agonist: D2 Dopamine Receptor B-arrestin Agonist Counterscreen; shares compounds with D2 ag-2; DiscoveRx PathHunter D2 beta-arrestin, luminescence, 90 min; response scale: percent relative to full dopamine signal; Potency, µM (top dose mostly 76.9 µM), inactives show top-dose activation, most hits filed as activators; 2,300 tested, 5.9% active; further: potency means the concentration at half of the fitted maximal effect; % of control where 0% means no effect; nearly all actives have a fitted effect of over 70% in size
* hit, by the source's call; u = inconclusive; x = not tested or not shown. An excerpt weighted towards active compounds, which were near 2.4% of everything screened. Unless noted, the call rests on the fitted dose curve; in most records, active means well fitted activation curve with a large enough effect; inconclusive means small, poorly fitted or top-dose-only effect; inactive means flat fitted curve, though single readings scatter.

SMILES	D2 antagonist	D2 ag-1	D2 PAM-1	D2 ag-2	D2 PAM-2	D3 arrestin ag	D2 ag-3
CCN(Cc1ccccc1)c1ncnc2c1cnn2-c1ccc(F)cc1	x	x	x	1	2	x	x
COc1ccc(C(=O)N2CCC(N3CCN(c4ccccc4)CC3)CC2)cc1	57*	12	-25	71*	-20	u	u
COc1cc(NC(=O)CN2CCCN(S(=O)(=O)c3ccc(F)cc3)CC2)cc(OC)c1	x	x	x	-1	23	x	x
COc1cccc(C(=O)O[C@H]2[C@H](C)NS(=O)(=O)[C@H]3C[C@@H]4C=C[C@]23O4)c1	9	-4	-3	2	-31	-1%	-4%
CC(C)(C)OC(=O)N1CCC(NC(=O)c2nc[nH]c2C(=O)N2CCc3ccccc3C2)CC1	x	-1	-7	x	x	-3%	-3%
COC(=O)c1cc2sc(C)cc2n1Cc1cccc(OC)c1	x	x	x	1	-5	x	x
Nc1nc2c(s1)CCCCCCCCCC2	6	0	1	0	6	x	x
O=C(CCn1c(=O)c2cccn2c2cccnc21)NCc1ccccc1Cl	x	x	x	1	4	x	x
O=C(NCc1cccnc1)C(=O)NCC(c1ccco1)N1CCN(c2ccccc2)CC1 (stereo not given)	19	u	8	32*	-8	u	u
O=C(c1cccc(S(=O)(=O)Nc2ccccc2Cl)c1)N1CCN(c2ccccc2O)CC1	14	15	-1	0	7	11%	8%
CCCCn1c(N)c(N(CCC(C)C)C(=O)C2CC(=O)N(CCc3ccc(OC)c(OC)c3)C2)c(=O)[nH]c1=O (stereo not given)	9	-1	4	0	6	-1%	-4%
CCCc1cc(=O)oc2c3c(cc(OCC(=O)NCCN4CCOCC4)c12)OC(C)(C)CC3	17	-6	-87	0	-11	x	x
COc1cc(NC(=O)CN2C(=O)C(c3ccc(C)cc3)=NC23CCCCC3)cc(OC)c1	x	x	x	0	1	x	x
CN=c1scc(C)n1/N=C/c1ccc(O)c(O)c1O	-11	52*	93*	40*	-9	40µM*	7%
O=C(CCSc1nc(-c2ccco2)cc(C(F)(F)F)n1)N1CCN(c2ccccn2)CC1	6	0	2	52*	-17	-7%	0%
Cc1cc(-c2ccc(C)c(S(=O)(=O)NCCC(C)N3CCCCCC3)c2)on1 (stereo not given)	4	1	-8	-1	3	x	x
OC(COCc1cccs1)CN1CCN(c2cccc(Cl)c2)CC1 (stereo not given)	43*	u	-24	67*	-20	3%	u
O=C(NCCS(=O)(=O)N1CCN(c2ccccc2)CC1)c1ccccc1F	-4	2	3	3	15	-6%	8%
c1cnc(N2CCN(Cc3ccc4c(c3)OCO4)CC2)cn1	90*	44*	u	80*	-23	u	u
COc1ccc(NS(=O)(=O)c2cc(C(=O)N3CCC3)ccc2C)cc1	29	10	-4	25	-12	-3%	9%
COc1ccc(CCC(=O)Nc2ccc(C)c(S(=O)(=O)N(C)C)c2)cc1OC	-19	-2	-10	0	7	x	x
Cc1nn(-c2ccccc2)c(-n2cccc2)c1C(=O)N1CCN(c2ccccc2)CC1	x	x	x	0	-6	x	x
CCC1CCc2c(sc(NC(=O)C3c4ccccc4Oc4ccccc43)c2C#N)C1 (stereo not given)	x	x	x	10	-3	x	x
CCOC(=O)C1CCN(CC(O)COc2ccc(C(=O)CC)cc2)CC1 (stereo not given)	56*	u	10	79*	-31	3%	u
COc1ccc(OC)c(NC(=O)CSc2ccnc(=O)[nH]2)c1	x	x	x	x	-1	x	x
SMILES	D2 antagonist	D2 ag-1	D2 PAM-1	D2 ag-2	D2 PAM-2	D3 arrestin ag	D2 ag-3
CCCN(CCC)S(=O)(=O)c1ccc(C(=O)OCCN2C(=O)c3cccc4c(N5CCOCC5)ccc(c34)C2=O)cc1	10	2	-6	62*	-3	-4%	0%
Nc1cc(=O)nc(SCC(=O)Nc2ccc(F)cc2)n1-c1ccc(Cl)cc1	x	x	x	0	23	x	x
O=c1c2ccccc2ncn1Cc1ccccc1	12	0	-5	0	14	x	x
Cc1ccc(C)c(CN2C(=O)C(O)(c3c[nH]c4ccccc34)c3ccccc32)c1 (stereo not given)	x	x	x	x	3	x	x
CC[C@H](C)[C@H](NC(N)=O)C(=O)NCCc1ccc(OC)cc1	11	-3	-3	0	-5	x	x
O=[N+]([O-])c1cc(Br)c2nsnc2c1N1CCOCC1	23	0	-4	26	4	-2%	1%
O=C(O)c1nn(CCOc2ccc(Br)cc2)c(=O)c2ccccc12	19	-1	-1	1	7	x	x
O=C(O)C1CC2CCC1CC2 (stereo not given)	x	-1	2	x	x	x	x
COc1ccccc1Nc1nc(N)nc(CN2CCN(c3ccccc3)CC2)n1	44*	6	-6	52*	-23	-4%	9%
Cc1ccc(S(=O)(=O)N(Cc2ccc(F)cc2)Cc2ccco2)cc1	-18	3	-3	0	-17	x	x
CCCn1c2ccccc2c2cnn(CC(=O)Nc3cccc(C(=O)OCC)c3)c(=O)c21	x	x	x	0	-4	x	x
O=C(CCS(=O)(=O)c1cccc2nonc12)NC1CCCCCC1	-14	-1	-3	0	0	x	x
COc1ccc(S(=O)(=O)N2CCC(N3CCN(Cc4ccccc4)CC3)CC2)cc1	74*	14	-2	77*	-20	-9%	27%
COC(=O)c1[nH]c2cc(C)ccc2c1NC(=O)CN1CCN(C(=O)c2ccco2)CC1	x	11	-15	x	x	-6%	19%
CC(=O)c1ccc(OC(C)C(=O)OCC(=O)NCCc2ccccc2)cc1 (stereo not given)	18	1	7	0	7	2%	-1%
COc1ccc(C2CC(O)(c3ccccc3)Oc3cc(OC)cc(OC)c32)cc1 (stereo not given)	4	5	2	0	10	19%	4%
O=C(CC1(CC2=NS(=O)(=O)c3ccccc3N2)CCCC1)NCCc1ccccc1	3	1	-4	0	-4	x	x
